# PubChem BioAssay AID376 (PDSP, 2006)
# The campaign covered roughly 2,000 compounds. About 250 (12%) were called active. The sample holds actives, similar compounds and a random draw of the others, so the mix is not that of the screen. Unmarked numbers belong to inactive results. Rule as the data show it: active = hERG blockade below about -20% or above about 20%; inactive = in between.
# Target: Voltage-gated inwardly rectifying potassium channel KCNH2 (Homo sapiens) (UniProt Q12809)
# Assay: modulators of KCNH2 ion channel function, cellular (AID 376);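 also: 0% = buffer alone and 100% = reference blocker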
# Conditions: hERG-expressing cells, channel activity single-concentration screen; concentration not given here
# Voltage-gated inwardly rectifying potassium channel KCNH2 (Homo sapiens), sequence (Q12809 whole entry, looked up): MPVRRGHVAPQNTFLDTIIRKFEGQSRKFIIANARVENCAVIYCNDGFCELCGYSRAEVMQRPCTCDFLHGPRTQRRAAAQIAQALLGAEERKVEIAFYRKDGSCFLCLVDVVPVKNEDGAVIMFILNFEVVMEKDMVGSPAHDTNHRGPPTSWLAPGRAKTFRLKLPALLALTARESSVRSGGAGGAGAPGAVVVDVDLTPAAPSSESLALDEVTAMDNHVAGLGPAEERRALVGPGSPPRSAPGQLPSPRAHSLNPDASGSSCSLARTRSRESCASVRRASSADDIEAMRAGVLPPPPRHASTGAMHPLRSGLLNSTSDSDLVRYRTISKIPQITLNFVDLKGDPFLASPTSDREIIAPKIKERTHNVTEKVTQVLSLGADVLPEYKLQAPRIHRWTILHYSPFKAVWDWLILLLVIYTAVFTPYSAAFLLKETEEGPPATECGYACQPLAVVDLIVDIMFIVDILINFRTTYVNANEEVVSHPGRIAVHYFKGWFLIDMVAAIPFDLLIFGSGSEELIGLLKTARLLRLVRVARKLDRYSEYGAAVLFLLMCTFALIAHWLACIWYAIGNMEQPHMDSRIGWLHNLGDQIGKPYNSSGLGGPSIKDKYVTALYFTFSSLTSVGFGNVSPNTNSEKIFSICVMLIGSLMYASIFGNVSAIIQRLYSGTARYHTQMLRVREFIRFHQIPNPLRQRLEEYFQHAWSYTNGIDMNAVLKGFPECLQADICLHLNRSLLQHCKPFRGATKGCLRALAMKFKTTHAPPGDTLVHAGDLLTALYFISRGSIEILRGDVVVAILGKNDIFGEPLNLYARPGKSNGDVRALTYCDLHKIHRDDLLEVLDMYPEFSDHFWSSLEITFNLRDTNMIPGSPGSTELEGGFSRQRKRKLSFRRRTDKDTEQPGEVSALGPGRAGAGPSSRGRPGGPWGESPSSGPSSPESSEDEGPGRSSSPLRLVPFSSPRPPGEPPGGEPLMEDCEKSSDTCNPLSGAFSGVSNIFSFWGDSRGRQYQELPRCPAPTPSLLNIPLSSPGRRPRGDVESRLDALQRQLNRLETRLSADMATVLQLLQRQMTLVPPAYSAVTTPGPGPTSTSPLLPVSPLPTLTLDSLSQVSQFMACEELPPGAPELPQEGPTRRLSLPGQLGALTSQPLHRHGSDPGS
row,SMILES,hERG blockade
1,c1ccc(-c2ccc(-c3ccc(C4=NCCN4)cc3)o2)cc1,134% (active)
2,O=C(O)CSc1ccn(Cc2ccccc2)c1,-5.01%
3,Nc1ccc2[nH]cc(CCC(=O)O)c2c1,1.56%
4,O=C(O)c1cc2c(cc1S(=O)(=O)O)C1C(C3C2C2(Cl)C(Cl)=C(Cl)C3(Cl)C2(Cl)Cl)C2(Cl)C(Cl)=C(Cl)C1(Cl)C2(Cl)Cl (stereo unspecified),3.63%
5,Cn1c(=O)c2[nH]c(CS(=O)(=O)Cc3nc4c([nH]3)c(=O)n(C)c(=O)n4C)nc2n(C)c1=O,-2.72%
6,O=C(O)CC(=Cc1ccccc1)C(=O)O,-18.3%
7,Oc1cccnc1CN1CCCCC1,-6.51%
8,O=C(c1ccccc1)C(Nc1ccc2ccccc2c1)c1ccccc1 (stereo unspecified),25.3% (active)
9,O=C(O)CSc1nc2ccccc2[nH]1,-15.3%
10,CC1OC(O)C(O)C(O)C1O (stereo unspecified),8.47%
11,CC(NC(=O)c1ccccc1)(C(=O)O)C(=O)O,-6.84%
12,N#CC(=CNc1ccccn1)C(=O)c1ccco1,-1.1%
13,NC(=S)NN=Cc1c[nH]c2ccccc12,9.72%
14,CC(C)(C)C(=O)C(C(c1ccccc1)N1CCOCC1)N1CCOCC1 (stereo unspecified),18.3%
15,CC(CCC(=O)O)C1CCC2(C)C3C(=O)CC4C(C)(C)C(O)CCC4(C)C3C(=O)CC12C (stereo unspecified),2.84%
16,O=C(CSc1nc2ccccc2s1)c1sc2sc3ccccc3[n+]2c1O,1.71%
17,CC(C)(C)c1ccc(NS(=O)(=O)c2ccc(N)cc2)cc1,-2.98%
18,NC(C(=O)O)C(O)c1cnc[nH]1 (stereo unspecified),2.25%
19,O=C(O)CCc1nc(-c2ccccc2-n2cccc2)no1,5.65%
20,CC(C)c1cc(C(F)(F)F)nc(NNc2nc(C(C)C)cc(C(F)(F)F)n2)n1,7.39%
21,CCOc1ccc2c(ccc(C=Cc3cc(C)c4cccnc4c3O)[n+]2C)c1,37% (active)
22,O=C(O)CC(Cc1ccccc1)C(=O)O (stereo unspecified),6.37%
23,OC(c1cc(C23CC4CCC2CC(C4)C3)nc2c(Cl)cc(Cl)cc12)C1CCCCN1 (stereo unspecified),-0.23%
24,COC(=O)CCC(C)C1CCC2C3CCC4CC5CCC4(C)C3(O5)C(Br)C(Br)C12C (stereo unspecified),5.42%
25,Cc1ccc(CSC(N)=Nc2ccccc2)cc1C,14.3%
26,O=C(O)CC(CC(=O)O)C(=O)O,15.6%

row,SMILES,hERG blockade
1,CC(=O)NC(Cc1ccc(O)cc1)C(=O)O (stereo unspecified),-8.5%
2,C[N+](C)(C)CCN[N+]1(C)CCCc2ccccc21 (stereo unspecified),13.2%
3,CC12CC(=O)C3C(CCC4=CC(=O)CCC43C)C1CC=C2CC(=O)O (stereo unspecified),-16.4%
4,O=C(O)Cc1c[nH]c2ccc(F)cc12,-3.11%
5,Nc1nc(Cl)cc(NCCO)n1,-8.52%
6,O=C1c2ccccc2C(=O)c2c(NC(=O)c3ccc4c5c(ncnc35)-c3ccccc3C4=O)cccc21,6.48%
7,COc1cccc2c1C(=O)c1c(O)c3c(c(O)c1C2=O)CC(O)(C(=O)CO)CC3OC1CC(N)C(O)C(C)O1.[W] (stereo unspecified),0.939%
8,O=C(O)CSC1=NCCN1,-1.36%
9,NC(CNO)C(=O)O (stereo unspecified),-10.6%
10,CC(=O)Nc1cc(CN2CCCCC2)c(O)c2ncccc12,-2.13%
11,O=C(CCN1CCCCC1)c1csc2ccccc12,6.4%
12,O=C(O)c1ccc(C(=O)O)c(C(=O)Nc2ccc3c(c2)Cc2ccccc2-3)c1,-3.35%
13,CN(C)CCCc1c2ccccc2nc2ccc(Cl)cc12,35.2% (active)
14,N=C1C=CC(=C(c2ccc(N)cc2)c2ccc(N)cc2)C=C1,9.77%
15,CC1(C)C2CCC1(C)C(OC(=O)C=Cc1ccccc1)C2 (stereo unspecified),-7.8%
16,O=C(O)c1c(-c2nccc3ccccc23)[nH]c(-c2ccccc2)c1S(=O)(=O)O,-1.08%
17,S=C(Nc1ccc2cn[nH]c2c1)Nc1ccc2cn[nH]c2c1,-19.3%
18,O=C(O)c1cncc(C(=O)O)c1,3.7%
19,CC1(C)SC2C(NC(=O)Cc3ccccc3)C(=O)N2C1C(=O)O (stereo unspecified),1.04%
20,O=C(O)C1C2C=CC(O2)C1C(=O)Nc1ccccc1 (stereo unspecified),-12.4%
21,O=C(O)CN(CCN(CC(=O)O)CC(=O)O)CC(=O)O.[Mn+2],-6.49%
22,CC1Oc2ccc(C(=O)CC(C(=O)O)c3ccc4c(c3)OCO4)cc2O1 (stereo unspecified),-27.6% (active)
23,c1ccc(CN2CCC3(CC2)SSC2(CCN(Cc4ccccc4)CC2)SS3)cc1,1.07%
24,O=[N+]([O-])c1cccc(C=NNc2ccc3ccccc3n2)c1O,26.8% (active)
25,O=C(O)c1cc(-c2ccc(-c3ccccc3)cc2)nc2cc3ccccc3cc12,12.2%
26,O=[N+]([O-])c1cc(Cc2cc([N+](=O)[O-])c3cccnc3c2O)c(O)c2ncccc12,-5.37%

row,SMILES,hERG blockade
1,O=C(O)C(=Cc1ccc(O)cc1)c1cccc2ccccc12,0.955%
2,Nc1c(S(N)(=O)=O)cc(S(N)(=O)=O)cc1S(N)(=O)=O,11.4%
3,C=C(C)CNCCN,-5.55%
4,Nc1ncnc2c1nc(-c1ccccc1)n2C1OC(CO)C(O)C1O (stereo unspecified),-5.56%
5,NC(CCc1ccccc1)(C(=O)O)c1ccccc1 (stereo unspecified),-9.5%
6,COc1ccc2cc1Oc1ccc(cc1)CC1c3cc(c(OC)cc3CCN1C)Oc1c(OC)c(OC)cc3c1C(C2)N(C)CC3 (stereo unspecified),70.1% (active)
7,COc1c(O)ccc2c1CN1CCc3cc4c(cc3C1C2)OCO4 (stereo unspecified),22.7% (active)
8,O=C(O)C(Cc1c[nH]c2ccccc12)N1C(=O)c2ccccc2C1=O (stereo unspecified),-13.6%
9,OCC1OC(n2cnc3c(C=C(O)c4ccccc4)ncnc32)C(O)C1O (stereo unspecified),9.21%
10,CN(Cc1cc(Br)cc(Br)c1O)Cc1c(O)ccc2ccccc12,16%
11,O=C(O)Cc1cc(Cl)ccc1O,-4.5%
12,O=C(O)CCSCc1ccccc1,-0.0927%
13,NC(N)=NC(N)=Nc1ccc(C(=O)O)cc1,-11%
14,CC12CCC(=O)C=C1CCC1C2CCC2(C)C(C(=O)COS(=O)(=O)c3ccc(Br)cc3)CCC12 (stereo unspecified),17%
15,Cc1ccc(S(=O)(=O)NC(CN)C(=O)O)cc1 (stereo unspecified),4.41%
16,CN(Cc1cc(C(C)(C)C)cc(Br)c1O)Cc1cc(C(C)(C)C)cc(Br)c1O,5.11%
17,CC1(C)SC2C(C(=O)O)N=C(Cc3ccccc3)N2C1C(=O)O (stereo unspecified),4.53%
18,Nc1nc(N)c2[nH]c(CNc3ccc(C(=O)O)cc3)nc2n1,16.1%
19,O=[N+]([O-])c1ccc2c(c1)Cc1cc(N=Cc3ccc4c(c3)OCO4)ccc1-2,-2.54%
20,NC(=O)CC(N)c1nn[nH]n1 (stereo unspecified),-2.74%
21,COc1ccc2c(c1)CN(C(C)C1CCC3C4CCC5CC(O)CCC5(C)C4CCC31C)CO2 (stereo unspecified),51.3% (active)
22,O=C(O)CCn1cnc2c(=S)nc[nH]c21,-35.8% (active)
23,NC(N)=NC(N)=Nc1ccccc1 (tested in a mixture with another compound),-3.28%
24,COc1ccc(Br)c2c1CC(C(=O)O)CC2 (stereo unspecified),-1.02%
25,NCCSCC(N)C(=O)O (stereo unspecified),1.01%
26,Nc1nc(Sc2ccc([N+](=O)[O-])c3nonc23)c2[nH]cnc2n1,23.5% (active)

row,SMILES,hERG blockade
1,CNCC(SC)c1ccc(O)c(O)c1 (stereo unspecified),11.7%
2,N#CCCSC(=S)C1CCCC1=N (stereo unspecified),14.7%
3,Cn1ccnc1CC(C)(O)c1ccccc1 (stereo unspecified),-2.58%
4,N#CC(N=Nc1ccccc1C(=O)O)C(N)=O (stereo unspecified),-0.342%
5,Cc1ccc(C(N)=Nc2ccccc2)cc1,8.7%
6,CC(=NNc1ccc2ccccc2n1)c1ccccc1O,8.91%
7,COc1ccc(C(C)c2cc3c(cc2O)OCO3)cc1 (stereo unspecified),30% (active)
8,O=C(O)CN(CC(=O)O)c1ccccc1,-27.7% (active)
9,O=C(O)CC(Cc1ccccc1Cl)C(=O)O (stereo unspecified),9.3%
10,O=C(O)c1c(Br)c(Br)c(Br)c(Br)c1C1c2ccc(O)cc2Oc2cc(O)ccc21,2.46%
11,O=C(O)c1ccc(Nc2ccnc3cc(Cl)ccc23)cc1O,-3.15%
12,Cc1c2cc[n+](CCN3CCCCC3)cc2c(C)c2c1[nH]c1ccc(O)cc12,26.1% (active)
13,CN1CCCCC1CCN1c2ccccc2Sc2ccc(S(C)=O)cc21 (stereo unspecified),16.5%
14,CC(=NS(=O)(=O)c1ccc(Cl)c(Cl)c1)OCC(C)(C)C,21.3% (active)
15,Clc1nc(NCCc2ccccc2)c2ncn(-c3ccccc3)c2n1,34.7% (active)
16,COc1ccc2cc1Oc1ccc(cc1)CC1c3c(cc(OC)c4c3Oc3cc5c(cc3O4)CCNC5C2)CCN1C (stereo unspecified),79.4% (active)
17,CC(CO)(CO)N=Cc1cc(I)cc(I)c1O,5%
18,CC1(CC(=O)O)OC2CCCCCC2O1 (stereo unspecified) (tested in a mixture with another compound),1.56%
19,Cn1c(=O)c2c(nc(Cc3ccccc3)n2CC(=O)O)n(C)c1=O,11.6%
20,C(=NNc1ccccn1)c1cccnc1,20.3% (active)
21,N=C(c1ccc2ccccc2c1)c1ccccc1Cc1ccccc1,9.45%
22,N=C(N)SCc1cccc(-c2nc3ccccc3c(=O)o2)c1,-5.77%
23,C(=Nc1ccc2c(c1)Cc1ccccc1-2)c1ccccn1,-16.5%
